Reference: PubChem BioAssay (NCATS)
Inconclusive results are not listed. The source made the active and inactive calls. Unless noted, calls follow the shape of the dose curve; as a rule, active = well fitted curve in either direction with a large enough effect (not every such curve was filed as active); inconclusive = small, poorly fitted or top-dose-only effect, or another doubt; inactive = flat fitted curve, though single readings scatter.

Experiments:
[1] = AP1 Signaling Pathway (AID 357); details: ME-180 AP-1-bla reporter, EGF-induced, beta-lactamase ratio, 5 h; at 17.2 µM (top of the series) unless noted;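 also: ME-180 reporter cells stimulated with EGF at its EC50 level; % is scaled to controls: 0 for no effect and ±100 for the full control effect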
In short: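 First, ME-180 AP-1-bla cells were cultured overnight at 37 °C in low-serum Opti-MEM. Next, titrated compounds with EC50 EGF were incubated 5 hours. Finally, CCF4 was added for 2.5 hours and the 460/530 nm ratio recorded.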

[2] = NFAT Signaling Pathway (AID 444); details: Jurkat NFAT-bla M1, carbachol, beta-lactamase ratio, 5 h; at 17.2 µM (top of the series) unless noted;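 also: carbachol stimulus at about its EC50 of 1 µM final; % is scaled to controls: 0 for no effect and ±100 for the full control effect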
In short: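 Jurkat cells carrying an NFAT-driven β-lactamase reporter and co-transfected muscarinic M1 receptor were treated with compound plus carbachol (1 uM final, an EC50 level) for 5 h at 37 °C. CCF4 loading followed for 1 h at RT; 460/530 nm ratio gave %activity.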

[3] = Stat Signaling Pathway (AID 446); details: ME-180 SIE beta-lactamase reporter, IL-6 stimulated, 5 h; at 17.2 µM (top of the series) unless noted;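 also: ME-180 cervical cancer cells given 40 pM IL-6 alongside compound; SIE-controlled beta-lactamase reporter measured as 460/530 nm FRET emission ratio; % is scaled to controls: 0 for no effect and ±100 for the full control effect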
In short: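 Reporter line: ME-180 cervical carcinoma, SIE-beta-lactamase. Treatment: compound with 40 pM IL-6, 5 hrs, 37 C, in low-serum OPTI-MEM with 10 mM HEPES pH 7.3. Detection: 460/530 nm fluorescence.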

[4] = target: Glucocorticoid receptor (Homo sapiens) (UniProt P04150); assay: GR-GFP Redistribution (AID 450;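 active = compounds whose dose series gives a full or clear partial fitted curve of increased nuclear translocation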; also: potency is read from the fitted curve at half-maximal effect)
Chain of Glucocorticoid receptor (Homo sapiens) (P04150 whole entry, looked up): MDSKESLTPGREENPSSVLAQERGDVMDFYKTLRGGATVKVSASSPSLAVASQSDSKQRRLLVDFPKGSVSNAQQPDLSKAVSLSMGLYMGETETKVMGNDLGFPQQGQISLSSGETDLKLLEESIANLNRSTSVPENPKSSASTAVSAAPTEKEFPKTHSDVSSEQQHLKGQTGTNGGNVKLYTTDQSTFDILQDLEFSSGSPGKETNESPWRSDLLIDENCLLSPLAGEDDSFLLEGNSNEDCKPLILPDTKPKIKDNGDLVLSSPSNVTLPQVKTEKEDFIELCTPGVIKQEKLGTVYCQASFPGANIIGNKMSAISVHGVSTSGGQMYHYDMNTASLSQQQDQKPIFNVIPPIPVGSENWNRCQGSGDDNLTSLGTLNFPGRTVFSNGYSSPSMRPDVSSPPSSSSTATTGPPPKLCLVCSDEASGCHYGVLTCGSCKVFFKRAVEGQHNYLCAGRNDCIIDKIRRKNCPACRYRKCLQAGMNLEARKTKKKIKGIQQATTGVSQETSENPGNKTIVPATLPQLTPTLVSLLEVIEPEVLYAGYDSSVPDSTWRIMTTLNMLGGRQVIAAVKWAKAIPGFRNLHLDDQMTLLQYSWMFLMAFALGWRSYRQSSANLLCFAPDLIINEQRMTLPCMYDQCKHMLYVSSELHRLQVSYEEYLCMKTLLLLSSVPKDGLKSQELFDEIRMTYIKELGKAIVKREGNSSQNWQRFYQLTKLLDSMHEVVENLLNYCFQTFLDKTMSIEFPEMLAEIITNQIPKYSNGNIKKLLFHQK

c1ccc(OCc2nn3c(-c4cccnc4)nnc3s2)cc1
inactive: activity change, negative = inhibition [1] -6.61% | activity change, negative = inhibition [2] 2.29% | activity, negative = inhibition [3] -4.47% | Potency [4] > 20.6 µM

CSc1nc2[nH]c3c(c2c2nncn12)CC(C)(C)OC3
inactive: activity change, negative = inhibition [1] -4.3% | activity change, negative = inhibition [2] -1.24% | activity, negative = inhibition [3] 7.21% | Potency [4] > 20.6 µM

Cn1c(N)c(C#N)c2c(c1=S)CSC(C)(C)C2
inactive: activity change, negative = inhibition [1] 1.02% | activity change, negative = inhibition [2] -25.2% | activity, negative = inhibition [3] -2.98% | Potency [4] > 20.6 µM

COC(=O)CNc1nc(-c2cccnc2)nc2ccccc12
inactive: activity change, negative = inhibition [1] -12.5% | activity change, negative = inhibition [2] -5.87% | activity, negative = inhibition [3] -8.59% | Potency [4] > 20.6 µM

CCCOc1ccc(N2C(=O)CC(N(Cc3ccc(S(N)(=O)=O)cc3)C(=O)CC)C2=O)cc1 (centres undefined)
inactive: activity change, negative = inhibition [1] -6.51% | activity change, negative = inhibition [2] 20.1% | activity, negative = inhibition [3] 11.7% | Potency [4] > 20.6 µM

O=C(O)C1CSC(CCc2ccccc2)N1 (centres undefined)
inactive: activity change, negative = inhibition [1] 19.9% | activity change, negative = inhibition [2] -1.74% | activity, negative = inhibition [3] 27% | Potency [4] > 20.6 µM

CCOc1cc(CN2CCOCC2)cc(C(C)=O)c1
inactive: activity change, negative = inhibition [1] 14.3% | activity change, negative = inhibition [2] -4.27% | activity, negative = inhibition [3] 1.95% | Potency [4] > 20.6 µM

CCCC(=O)N1CCc2[nH]c3ccccc3c2C1
inactive: activity change, negative = inhibition [1] -13% | activity change, negative = inhibition [2] 13.8% | activity, negative = inhibition [3] -6.04% | Potency [4] > 20.6 µM

C=COC(=O)CSc1nc(-c2cccs2)ccc1C#N
inactive: activity change, negative = inhibition [1] 4.27% | activity change, negative = inhibition [2] -19.4% | activity, negative = inhibition [3] 12.2% | Potency [4] > 20.6 µM

CCN(CC)CCCN1C(=O)C(=O)/C(=C(/O)c2ccccc2)C1c1ccccn1 (centres undefined)
inactive: activity change, negative = inhibition [1] -0.714% | activity change, negative = inhibition [2] 5.2% | activity, negative = inhibition [3] 3.59% | Potency [4] > 20.6 µM

C/C(CC1(O)C(=O)N(Cc2ccccc2)c2ccccc21)=N\O (centres undefined)
inactive: activity change, negative = inhibition [1] 2.48% | activity change, negative = inhibition [2] 1.97% | activity, negative = inhibition [3] 3.88% | Potency [4] > 20.6 µM

COn1c(=S)[nH]c2ccccc2c1=O
inactive: activity change, negative = inhibition [1] 20.1% | activity change, negative = inhibition [2] 11.2% | activity, negative = inhibition [3] 8.68% | Potency [4] > 20.6 µM

CCC(NC(=O)Nc1nnc(C(F)(F)F)s1)(C(F)(F)F)C(F)(F)F
inactive: activity change, negative = inhibition [1] 18.4% | activity, negative = inhibition [3] -38.4% | Potency [4] > 20.6 µM
active: activity change, negative = inhibition [2] -115%

COc1cccc(OC)c1C(=O)N1CCN(S(=O)(=O)c2ccc(C)cc2)CC1
inactive: activity change, negative = inhibition [1] -12.3% | activity change, negative = inhibition [2] -1.17% | activity, negative = inhibition [3] 6.68% | Potency [4] > 20.6 µM

NC(=O)c1cc(-c2ccccc2)nc(Oc2ccccc2)n1
inactive: activity change, negative = inhibition [1] -14.4% | activity change, negative = inhibition [2] -25.9% | activity, negative = inhibition [3] -5.87% | Potency [4] > 20.6 µM

O=C(COc1ccc(Cl)cc1)Nc1ccccc1CO
inactive: activity change, negative = inhibition [1] 6.8% | activity change, negative = inhibition [2] 6.35% | activity, negative = inhibition [3] 0.225% | Potency [4] > 20.6 µM

C=CCOc1ccc(/C(O)=C2/C(=O)C(=O)N(CCCN3CCOCC3)C2c2ccc(OC)cc2)cc1 (centres undefined)
inactive: activity change, negative = inhibition [1] -6.96% | activity change, negative = inhibition [2] 8.61% | activity, negative = inhibition [3] -4.29% | Potency [4] > 20.6 µM

COC(=O)CSc1nnc2n(-c3ccc(OC)cc3)c(=O)c3c4c(sc3n12)CCCCC4
inactive: activity change, negative = inhibition [1] -16% | activity change, negative = inhibition [2] -18.9% | activity, negative = inhibition [3] 5.65% | Potency [4] > 20.6 µM

C=CCOC(=O)C1=C(C)NC(SCC(=O)Nc2ccc(C)c(Cl)c2)=C(C#N)C1c1ccco1 (centres undefined)
inactive: activity change, negative = inhibition [1] -4.79% | activity change, negative = inhibition [2] 7.32% | activity, negative = inhibition [3] 6.22% | Potency [4] > 20.6 µM

COC(=O)Cn1cc(C(=O)OC)cc(Br)c1=O
inactive: activity change, negative = inhibition [1] 8.29% | activity change, negative = inhibition [2] 0.926% | activity, negative = inhibition [3] -0.311% | Potency [4] > 20.6 µM

COCCOCCOCCC(=O)NC1CC2CCC1(C)C2(C)C (centres undefined)
inactive: activity change, negative = inhibition [1] 13.7% | activity change, negative = inhibition [2] 0.73% | activity, negative = inhibition [3] -0.452% | Potency [4] > 20.6 µM

CC(=O)[C@H]1CC[C@H]2[C@@H]3CCC4=CC(=O)CC[C@]4(C)[C@H]3[C@H](O)C[C@]12C
inactive: activity change, negative = inhibition [1] -0.48% | activity change, negative = inhibition [2] 2.54% | activity, negative = inhibition [3] 2.53% | Potency [4] > 20.6 µM

Cc1nnc(SCC(=O)N2CCOCC2)c2ccccc12
inactive: activity change, negative = inhibition [1] -1.59% | activity change, negative = inhibition [2] 3.16% | activity, negative = inhibition [3] 2.48% | Potency [4] > 20.6 µM

CCCCOC(=O)c1[nH]c(C)c(C(=O)OC)c1C
inactive: activity change, negative = inhibition [1] -3.13% | activity change, negative = inhibition [2] 8.05% | activity, negative = inhibition [3] -9.04% | Potency [4] > 20.6 µM

O=C(Nc1ccc2c(c1)OCO2)c1cc2n(n1)C(C(F)(F)F)CC(c1ccccc1)N2 (centres undefined)
inactive: activity change, negative = inhibition [1] 6.53% | activity change, negative = inhibition [2] 6.64% | activity, negative = inhibition [3] -1.67% | Potency [4] > 20.6 µM

N/C(CCN1CCCCC1)=N/O
inactive: activity change, negative = inhibition [1] 8.61% | activity change, negative = inhibition [2] -6.23% | activity, negative = inhibition [3] 2.5% | Potency [4] > 20.6 µM
